Assay outcomes from PubChem BioAssay.
Compounds with a hit are over-represented: about 2.3% of the library has one in this group of screens.
Shn3 inh set2 – reduces Shn3 3'UTR luciferase signal in osteoblasts. Clone20 osteoblast Shn3 3'UTR firefly luciferase, 24 h. AID 588674. inhibition, % at 12.5 µM. 0.52% of 360,000 active;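 active = mean inhibition of at least 75% with every replicate also reaching 75%; inconclusive = mean inhibition at least 75% but some replicate below; inactive = mean inhibition below 75%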
MITF TRPM1 inh – reduces MITF-dependent TRPM1 promoter luciferase signal. SK-MEL-5 TRPM1 promoter luciferase, 24 h. inhibition, % at 12.5 µM. 0.83% of 330,000 active. AID 488899;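 active = mean inhibition across replicates of 60% or more, whatever share of single replicates reaches that level; inconclusive = some that reach 60%, reason not given; inactive = mean inhibition across replicates below 60%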
Gli-Sufu antag – Gli-Sufu pathway antagonism; Sufu-KO-LIGHT fibroblasts, Gli luciferase reporter luminescence; inhibition, % at 5 µM; 0.74% of 340,000 active; AID 588413;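 active = inhibition above about 55%, limit read from the data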
LMP1 NFkB inh – reduces LMP1-driven NF-kappaB luciferase signal. inhibition, % at 12.5 µM. 0.69% of 350,000 active. LMP1-induced NF-kappaB luciferase reporter cells, luminescence; in the data active = inhibition above about 41%; inconclusive = no clear call, values can overlap the other calls
Jurkat NFkB inh – inhibitors of the PMA/ionomycin-induced NF-kB reporter in Jurkat cells. inhibition, % at 4 µM. AID 435003. 0.53% of 330,000 active. PMA/ionomycin-induced NF-kB luciferase reporter, luminescence; in the data active = inhibition above about 50%
697 NFkB inh – inhibitors of the PMA/ionomycin-induced NF-kB reporter in 697 B cells. inhibition, % at 4 µM. 697 B-cell NF-kB luciferase reporter, 16 h. 0.33% of 330,000 active; in the data active = inhibition above about 35%
Jurkat NFkB conf – inhibitors of the PMA/ionomycin-induced NF-kB reporter in Jurkat cells, retest; shares compounds with Jurkat NFkB inh; Jurkat NF-kB luciferase, 16 h; inhibition, % at 4 µM; 27% of 2,700 active;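 active = inhibition reaching about 45% at 4 µM in either replicate, limit read from the data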
Gli antag conf – Gli-SUFU antagonism confirmation, single concentration; shares compounds with Gli-Sufu antag; Sufu-KO-LIGHT cells, Gli luciferase reporter, luminescence; inhibition, % at 5 µM; 40% of 2,500 active; AID 602428;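 active = mean inhibition at 5 µM reaching about 45%, limit read from the data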
Gli cytotox – counter-screen for Gli-SUFU antagonists: cytotoxicity; Sufu-KO-LIGHT cells cytotoxicity, ATP luminescence; 32% of 2,500 active; cytotoxicity, % at 5 µM; shares compounds with Gli-Sufu antag; AID 651994;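 active = mean cytotoxicity at 5 µM above about 25%, limit read from the data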;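 note: cells exposed to compound overnight for roughly 16 to 18 hours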
Wnt3a counter – inhibits Wnt3a reporter, counter-screen for Gli-SUFU antagonists. inhibition, % at 6.25 µM. Wnt-LIGHT cells, Wnt3a-driven luciferase reporter, luminescence. 20% of 2,500 active. AID 651995. shares compounds with Gli-Sufu antag;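 active = mean inhibition above about 25%, limit read from the data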
Large screens that a line does not name were inactive (follow-up assays come after a bar, where shown).

CC1Cc2ccccc2N1C(=O)/C=C/c1cccc(F)c1 (stereo not drawn)	none | Jurkat NFkB conf inactive
CCCCCCCOc1ccc(OC(=O)c2ccncc2)cc1	Gli-Sufu antag 74, Jurkat NFkB inh 80 | Jurkat NFkB conf 55 | Gli antag conf 63 | Gli cytotox inactive | Wnt3a counter inactive
CCOC(=O)c1cc(C(=O)c2cc(Cl)ccc2O)coc1=N	none
Fc1ccc2[nH]c3c(N4CCc5ccccc5C4)ncnc3c2c1	Shn3 inh set2 87, Gli-Sufu antag 77, Jurkat NFkB inh 50 (no result: MITF TRPM1 inh, LMP1 NFkB inh) | Jurkat NFkB conf 63 | Gli antag conf 79 | Gli cytotox 34 | Wnt3a counter inactive
COCCNC(=O)c1ccc(S(=O)(=O)N2CCCc3ccccc32)cc1	none
CCCCCCn1c(=O)[nH]c2c(c1=O)CCC2	none
Clc1ccc2nc(-c3ccc(Br)s3)cn2c1	none | Jurkat NFkB conf inactive
O=C(CNC(=O)c1ccccc1)N/N=C/c1cc(Br)ccc1O	Shn3 inh set2 inconclusive
CCOCCOC(=O)c1[nH]c2c(c1C)C(=O)CC(c1ccccc1)C2 (stereo not drawn)	Jurkat NFkB inh 60 | Jurkat NFkB conf 51 | Gli antag conf 53 | Gli cytotox 60 | Wnt3a counter inactive
Cc1ccc(-n2nc3c(N4CCC(C(=O)N5CCCCCC5)CC4)nnc(C)c3c2C)cc1	none
CC(C)COc1ccc(C(=O)OCCN2CCOCC2)c(O)c1	none
Cc1cc(C(C)(C)C)cc(C)c1C[n+]1ccc2ccccc2c1	Gli-Sufu antag 79, Jurkat NFkB inh 77 | Jurkat NFkB conf 51 | Gli antag conf 88 | Gli cytotox inactive | Wnt3a counter 46
Nc1ccc(-c2nc3cc(N)ccc3s2)cc1	none | Jurkat NFkB conf inactive
CN1CCN(c2ccc(NC(=O)c3ccc(Cl)cc3Cl)cc2)CC1	none
CCCCCCCOc1ccc(OC(=O)c2cccnc2)cc1	Gli-Sufu antag 74, Jurkat NFkB inh 85 | Jurkat NFkB conf 53 | Gli antag conf 60 | Gli cytotox inactive | Wnt3a counter inactive
CC(=O)NC(c1ccc(C(C)C)cc1)c1ccc2cccnc2c1O (stereo not drawn)	Shn3 inh set2 92, MITF TRPM1 inh inconclusive, Gli-Sufu antag 90, LMP1 NFkB inh 57, Jurkat NFkB inh 51 | Jurkat NFkB conf 74 | Gli antag conf 83 | Gli cytotox 50 | Wnt3a counter 73
Cc1ccc(OCC(=O)c2cc(C)n(-c3ccccc3)c2C)c([N+](=O)[O-])n1	Gli-Sufu antag 70, LMP1 NFkB inh 66, Jurkat NFkB inh 76 | Jurkat NFkB conf inactive | Gli antag conf 74 | Gli cytotox inactive | Wnt3a counter 87
Cc1cccc(N(C)S(=O)(=O)c2ccc(-c3cnc(C4CC4)o3)cc2)c1	Gli-Sufu antag 59, Jurkat NFkB inh 62 | Jurkat NFkB conf 54 | Gli antag conf 57 | Gli cytotox 55 | Wnt3a counter inactive
CCOc1ccccc1NS(=O)(=O)c1ccc(-c2cnc(C3CC3)o2)cc1	Gli-Sufu antag 55, Jurkat NFkB inh 55 | Jurkat NFkB conf 58 | Gli antag conf 59 | Gli cytotox 56 | Wnt3a counter inactive
O=S(=O)(Nc1ccc(F)cc1Cl)c1ccc(-c2cnc(C3CC3)o2)cc1	Jurkat NFkB inh 52 | Jurkat NFkB conf 52 | Gli antag conf inactive | Gli cytotox 50 | Wnt3a counter inactive
Cc1cccc(NC(=S)c2nc3ccccc3s2)c1	none | Jurkat NFkB conf inactive
CC1CCCN(c2ncnc3c2cnn3-c2ccc(Cl)cc2)C1 (stereo not drawn)	MITF TRPM1 inh 92, Gli-Sufu antag 81, LMP1 NFkB inh 60, Jurkat NFkB inh 60 | Jurkat NFkB conf 87 | Gli antag conf 92 | Gli cytotox 67 | Wnt3a counter 106
